# Experimental data published in PubChem BioAssay (Tox21).
# Inconclusive results are not listed. Values without a mark were called inactive. Calls follow the shape of the dose curve; as a rule, active = well fitted cell-killing curve with a large enough effect in the repeat runs; inconclusive = weak or mixed curves, or effect the other way; inactive = no such curve, though single readings can be large or run the other way.
# Test: qHTS assay to identify small molecule antagonists of the glucocorticoid receptor (GR) signaling pathway - cell viability counter screen (AID 720693); also: nearly all actives have a fitted effect of over 55% in size
# Conditions: GR-bla HeLa viability, CellTiter-Glo luminescence, 18 h, with 5 nM dexamethasone present; series mostly up to 58.5 µM; viability change, negative = cytotoxic: at the top concentration
# % is scaled to controls: 0 for no effect and ±100 for the full control effect.
row,Compound,"viability change, negative = cytotoxic"
1,CCCC[P+](C)(CCCC)CCCC,-10.2% [at 78.9 µM]
2,CC(C)(C)C1CCC(=O)CC1,3.71%
3,CCCCN(CCCC)CC(O)c1cc(Cl)cc2c1-c1ccc(Cl)cc1/C2=C/c1ccc(Cl)cc1 (stereo not drawn),-12.1%
4,O=c1c(O)c(-c2ccc(O)cc2O)oc2cc(O)cc(O)c12,1.58%
5,CC1(C)CCC[C@]2(C)[C@H]3CC(=O)O[C@]3(C)CC[C@@H]12,1.95%
6,[Cl][Pt-2]([Cl])([Cl])[Cl],-0.108% [at 78.9 µM]
7,CCN(CC)c1ccc2c(-c3ccc(S(=O)(=O)O)cc3S(=O)(=O)[O-])c3ccc(=[N+](CC)CC)cc-3oc2c1,-21.6% [at 78.9 µM]
8,COc1ccc(-c2coc3cc(O)ccc3c2=O)cc1,5.52%
9,CCO[C@@H]1O[C@H](C(COCc2ccccc2)OCc2ccccc2)[C@H](OCc2ccccc2)[C@H]1O (stereo partly drawn),3.32% [at 27 µM]
10,C=Cc1ccccc1C=C,-1.43% [at 216 µM]
11,CCCCCC(C)OC(=O)COc1ccc(Cl)c2cccnc12 (stereo not drawn),-1.78%
12,S=c1nccc[nH]1,-2.37%
13,COc1cc(S(=O)(=O)O)c(C)cc1N=Nc1c(O)ccc2cc(S(=O)(=O)O)ccc12,-0.471%
